From PubChem BioAssay
A selection: hits, their analogues and other compounds. The true share with any hit is near 9.3%.
Sm TGR inh = inhibitors of Schistosoma mansoni thioredoxin glutathione reductase | Q962Y6 | purified TGR, DTNB reduction, TNB absorbance 405 nm | Potency, µM (highest dose often 114 µM), for inactives: at the top dose activity change, negative = inhibition, usual class: inhibitors | 360,000 compounds, 3% hits | AID 485364; also: potency is read from the fitted curve at half-maximal effect; nearly all actives have a fitted effect of over 60% in size
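Kinetic colorimetric format: TGR-catalysed, NADPH-driven DTNB reduction monitored via TNB absorbance. Enzyme dispensed at 20 nM; compound exposure 15 min at room temperature before reaction start.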
FMDV antiviral = blocks foot and mouth disease virus | FMDV antiviral cell-based qHTS | Potency, µM (doses to about 57.9 µM), for the others: at the highest dose activity change, negative = inhibition, hits mostly inhibitors | 410,000 compounds, 1.2% hits | AID 1159524; calls by dose curve; tested in HEK293T cells; also: read-out not given here; potency is read from the fitted curve at half-maximal effect; nearly all actives have a fitted effect of over 45% in size
VACV mCherry inh = vaccinia inhibition (mCherry reporter). Vaccinia virus mCherry reporter infection, fluorescence. 310,000 compounds, 0.63% hits. Potency, µM (highest dose often 36.5 µM), for the others: top-dose activity change, negative = inhibition, usual class: inhibitors. AID 720579; calls by dose curve; tested in A549 cells; also: potency is read from the fitted curve at half-maximal effect; nearly all actives have a fitted effect of over 35% in size
HCV inh = inhibitors of hepatitis C virus infection | 340,000 compounds, 3.4% hits | Potency, µM (series often up to 41.8 µM), for inactives: at the top dose activity change, negative = inhibition, usual class: inhibitors | AID 651820 | Huh7.5.1 HCVcc-Cre infection, luciferase reporter, 44 h; also: potency is read from the fitted curve at half-maximal effect
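A cell-based infection assay in which seeded cells (1,000 per well) receive test compound after 4 h, are inoculated with HCVcc-Cre at approximately 0.5 moi, and are incubated 44 h before luminescence detection.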
VACV Venus inh = vaccinia inhibition (Venus reporter); Vaccinia virus Venus reporter expression, fluorescence; Potency, µM (highest dose often 36.5 µM), for inactives: top-dose activity change, negative = inhibition, most hits filed as inhibitors; 330,000 compounds, 0.46% hits; AID 720580; calls by dose curve; tested in A549 cells; also: potency is read from the fitted curve at half-maximal effect; nearly all actives have a fitted effect of over 30% in size
HCMV inh = inhibitors of human cytomegalovirus; 410,000 compounds, 4.5% hits; AID 1259415; activity change, negative = inhibition, % at 57.5 µM; HFF cells, HCMV-luciferase reporter, 72 h; hits give low values; in the data active = activity change below about -60%; inconclusive = no clear call, values can overlap the other calls; inactive = above about -39%
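Human foreskin fibroblasts infected with luciferase-reporter HCMV at MOI 1 PFU/cell, compounds at two doses. Luciferase measured 72 h post infection; normalized to buffer-only basal and Salinomycin (10uM) controls.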
* marks the source's active call; other numbers are inactive results; i = inactive; ? = inconclusive; · = no result shown; [ ] = another dose, or the depositor's remark. Unless noted, calls follow the shape of the dose curve; as a rule, active = well fitted curve in the direction sought with a large enough effect; inconclusive = small, poorly fitted or top-dose-only effect, or another doubt; inactive = no such curve, though single readings can be large; an effect the other way counts as inactive or inconclusive. % is scaled to controls: 0 for no effect and ±100 for the full control effect.

SMILES	Sm TGR inh	FMDV antiviral	VACV mCherry inh	HCV inh	VACV Venus inh	HCMV inh
Cc1cc(C2(c3ccc(O)c(C)c3)C(=O)Nc3ccccc32)ccc1O	3%	?	·	11%	?	-80*
Cc1ccc(NC(=O)CCCNC(=O)c2ccc(Cl)cc2)c(O)c1	-7%	28%	?	1%	-12%	95
Cc1cc(C)cc(NC(=O)N2CCC(N3CCN(Cc4ccccc4)C(=O)C3=O)CC2)c1	?	-9%	3%	·	5%	12
O=C(CNC(=O)c1ccccc1)OCc1cc(=O)n2nc(C3CCCCC3)sc2n1	6%	-16%	-2%	·	0%	7
Cc1cc(C)nc(N2C(=O)CC(Cc3ccc(Cl)cc3)C2=O)n1 (stereo not drawn)	0%[57.1 µM]	-13%	i	7%	-6%	-101*
CC(C)c1cc(C(=O)NCc2ccccc2)no1	11%	51%	0%	·	-7%	69
CC(C)c1ccc(C2c3c(oc4ccc(Cl)cc4c3=O)C(=O)N2CCCN2CCOCC2)cc1 (stereo not drawn)	-13%	-6%	-25%	·	-20%	19
COc1ccc(N=Nc2cc(C)ccc2O)cc1	-24%	-25%	·	?	·	5
Cc1c(Br)c([N+](=O)[O-])nn1CC(=O)Nc1ccc2nc3n(c(=O)c2c1)CCCC3	2%	-11%	-16%[7.34 µM]	-21%	?	-26
O=C1NC(c2cccc3ccccc23)Nc2ccc(Cl)cc21 (stereo not drawn)	·	0%	?	-24%	11µM*	-73*
Cc1ccsc1/C=C1\C(=O)NC(=S)N(C)C1=O	25µM*	32µM*	·	8%	·	-102*
COc1ccc(NC(=O)c2ccc(S(=O)(=O)N(C)c3ccccc3)cc2)cc1S(=O)(=O)N1CCOCC1	·	16µM*	?	·	?	?
COc1ccccc1NC(=O)Nc1ccc(F)c(F)c1	8%	9%	-12%	-2%	-18%	-102*
O=C(Nc1ccc(CN2CCOCC2)cc1)c1ccc(-c2cc(Cl)ccc2Cl)o1	33%	28µM*	?	?	?	?
Cc1cc[n+](CC(=O)c2ccccc2)c2ccccc12	-10%[57.1 µM]	-8%	5%	-22%	3%	-14
COc1ccc(OC)c(NC(=O)c2ccc3c(c2)C(=O)N(CC2CCCO2)C3=O)c1 (stereo not drawn)	6%	-9%	i	-2%	1%	-66*
COc1ccc2cc(CN(Cc3cccs3)Cc3nnnn3Cc3ccccc3)c(=O)[nH]c2c1	3%	-4%	·	-27%	·	-99*
COc1ccccc1-c1ccc(/C=C2/C=C(CC(C)C)OC2=O)o1	35µM*	-6%	-14%	-9%	-6%	-7
COc1ccc(CN(C(=O)c2ccc(C)cc2)C2CCS(=O)(=O)C2)cc1 (stereo not drawn)	-12%	0%	4%[7.34 µM]	6%	12%[7.34 µM]	?
C/C(=N\NC(=O)Cc1ccccc1)c1cccs1	6%	·	-26%	-10%	-7%	6
COc1c2ccccc2c(OC)c2ccccc12	2%	26%	-17%	0%	-8%	-64*
O=[N+]([O-])c1ccc2cn(-c3ccccc3)nc2c1	1%	6%	i	?	-10%	-68*
CC(=O)Nc1ccc(CN2C(=O)C(C)ON=C2c2ccccc2-c2ccco2)cc1 (stereo not drawn)	·	-20%	24%	·	11%	37
COc1ccccc1NC(=O)COc1cc(Br)c(CNCCCN2CCOCC2)cc1OC	2%	-6%	·	11µM*	·	-37
COc1ccc2oc(=O)c(C(=O)N3CCN(C(=O)c4ccco4)CC3)cc2c1	40µM*	5%	i	25%	-7%	8
SMILES	Sm TGR inh	FMDV antiviral	VACV mCherry inh	HCV inh	VACV Venus inh	HCMV inh
C/C=C/C=C\C(=O)Nc1cccc(C2=NOC3(C2)C[C@@H](C(N)=O)N(C(=O)c2cc([N+](=O)[O-])cc([N+](=O)[O-])c2)C3)c1 (stereo partly drawn)	3.5µM*	-15%	-25%	?	-22%	?
CC(C)C(=O)Nc1cccc(C(=O)Nc2cc([N+](=O)[O-])ccc2Cl)c1	0%	-9%	·	?	·	?
COc1ccc(S(=O)(=O)NCCc2sc3nc(-c4ccc(C)cc4)nn3c2C)cc1F	24%	-20%	?	·	?	-74*
CC1Cc2cc(-c3csc(NC(=O)Cc4ccccc4)n3)ccc2N1S(C)(=O)=O (stereo not drawn)	-5%	·	?	0.71µM*	?	-98*
CC(=O)Nc1ccc(S(=O)(=O)N2CCC(C(=O)c3ccc(F)cc3)CC2)cc1	1%	-15%	3%	?	-14%	1
Cc1ccc(Cn2ncc3c(N4CCN(c5ccccc5C)CC4)ncnc32)cc1	9%	18µM*	·	?	?	-14
COc1ccc(CCNC(=O)c2ccc(CNc3nc(=S)[nH]c4ccccc34)cc2)cc1OC	6%	-29%	-24%	10µM*	-26%	-18
Cc1cc2nc(C(F)(F)F)[nH]c(=O)n2n1	6%	-4%	·	29%	-5%	-31
Cc1cc(C(=O)CSc2nnc(-c3ccc(F)cc3)o2)c(C)n1CC1COc2ccccc2O1 (stereo not drawn)	4%	?	·	-19%	-1%	-15
CCN(CC)S(=O)(=O)c1ccc(/C=C/C(=O)O)cc1	-3%	32%	i	29%	-19%	?
Cc1ccc(S(=O)(=O)CCSc2nc(C)cc(C)c2C#N)cc1	2%	·	10µM*	?	10µM*	-39
O=C(NC1CCCCC1NC(=O)c1ccco1)c1ccco1 (stereo not drawn)	6%	-15%	-8%[1.46 µM]	20%	-11%	8
Cc1ccc(NC(=O)c2ccccc2NS(=O)(=O)c2ccc(Cl)s2)cc1S(=O)(=O)N1CCOCC1	-1%	?	-23%	?	?	-82*
CCCCc1ccc(NC(=O)c2cnccn2)cc1	5%	10%	?	-7%	-9%	-33
CCOc1cc2c(cc1O)C(=NOC)CC1C2CCC2(C)C(O)CCC12 (stereo not drawn)	·	1%	?	-30%	?	-73*
Cc1[nH]c(=O)[nH]c(=O)c1S(=O)(=O)N1CCN(c2ccccc2)CC1	9%	-15%	-14%	8%	-6%	4
CC(C)Oc1ccc(CNS(=O)(=O)c2ccc3c(c2)C(C)(C)C(=O)N3C)cc1	2%	4%	-16%	·	-5%	-6
CCOC(=O)c1nn(-c2ccccc2)c2nnc(Cc3ccc(C)cc3)c(=O)n12	-5%	-21%	-9%	27%	-4%	-22
COc1ccccc1C(CC(=O)c1ccccc1)CC(=O)c1ccccc1	-5%	15%	-7%	?	-4%	-77*
CCOc1ccccc1-n1c(O)c(C=NCCCn2ccnc2)c(=O)[nH]c1=O	2%	-8%	i	16%	-9%	44
N#Cc1c(-c2ccccc2)nc(SCc2ccc(Cl)cc2)[nH]c1=O	8%	-19%	-21%	-7%	-16%	-26
Cc1[nH]n(-c2ccc(Br)cc2)c(=O)c1/C=N/NC(=O)c1ccccc1	-5%	-5%	·	?	·	-98*
